Screens (PubChem)
Ba/F3 V617F tox: loss of viability in JAK2V617F-driven Ba/F3 cells; 220,000 compounds, 1.1% hits; inhibition, % at 5.6 µM; Ba/F3 EpoR-JAK2V617F viability, ATP luminescence;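 active = inhibition above the campaign mean plus 3 SD over all tested compounds, cut at about 24% in these data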;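 also: cytokine-independent growth of Ba/F3 cells driven by EpoR plus mutant JAK2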
IEC-6 cytotox: counter-screen for KLF5 inhibitors: cytotoxicity in IEC-6 cells; inhibition, % at 5 µM; 290,000 compounds, 0.78% hits; IEC-6 cytotoxicity, luminescence viability
BaF3 tox: counter-screen for JAK2V617F inhibitors: parental Ba/F3 viability inhibitors | inhibition, % at 5.6 µM | AID 1486 | CellTiter-Glo ATP luminescence | 220,000 compounds, 1.1% hits;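 active = inhibition above a per-campaign cutoff, the mean inhibition of all tested compounds plus 3 SD, cut at about 27% in these data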
KLF5 inhibitor: suppresses KLF5 promoter-driven expression; DLD-1 KLF5 promoter-luciferase reporter, luminescence; inhibition, % at 5 µM; 290,000 compounds, 0.23% hits; AID 1700;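 active = inhibition above a per-plate limit of that plate's mean compound inhibition plus 3 SD, cut at about 60% in these data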;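 also: higher means less KLF5 promoter-driven luciferase light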
aSyn UTR inh: 5' untranslated region of α-synuclein, MLPCN primary screen | alpha-synuclein 5'UTR reporter, inhibitor activity | inhibition, % (tested at 7.5 µM) | 300,000 compounds, 0.82% hits; in the data active = inhibition above about 60%; inconclusive = no clear call, values can overlap the other calls;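 also: H4 neuroglioblastoma cells stably carrying SNCA 5'UTR luciferase fusion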
APP 5UTR inh: APP translation inhibition; SH-SY5Y APP 5'UTR-luciferase reporter, luminescence; 190,000 compounds, 0.82% hits; inhibition, % at 2 µM;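 active = inhibition above a set limit, derived from the sample mean plus 3 SD, cut at about 45% in these data; inconclusive = one replicate passes the limit while the other fails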
IEC-6 tox confirm: IEC-6 cytotoxicity, confirmation assay; inhibition, % at 5 µM; shares compounds with IEC-6 cytotox; 1,900 compounds, 63% hits; IEC-6 rat intestinal epithelial viability, luminescence
Of the large screens only hits and unclear results are named; the others gave an inactive call (follow-up assays come after a bar, where shown). Hits are enriched below; roughly 2.2% of the tested compounds scored in any of these assays. Rule as the data show it, unless noted: active = inhibition above about 22%; inactive = the rest.

CC(=C/c1ccccc1)/C=N/NC(=O)c1ccc2nc[nH]c2c1	none
Cc1cc(C(=O)NNc2ccc(Cl)cc2)no1	IEC-6 cytotox 45 (no result: APP 5UTR inh) | IEC-6 tox confirm inactive
CCC(C)[C@@H]1NC(=O)N(CCCN2CCCC2=O)C1=O (stereo partly specified)	none (no result: Ba/F3 V617F tox, BaF3 tox, APP 5UTR inh)
O=C(c1cccc(N2CCCC2=O)c1)N1CCN(c2cccc(Cl)c2)CC1	IEC-6 cytotox 44 (no result: Ba/F3 V617F tox, BaF3 tox, APP 5UTR inh) | IEC-6 tox confirm inactive
O=C(c1ccc([N+](=O)[O-])o1)N1CCc2ccccc21	IEC-6 cytotox 30 (no result: Ba/F3 V617F tox, BaF3 tox, APP 5UTR inh) | IEC-6 tox confirm inactive
O=C(Nc1cc(-c2nc3ncccc3o2)ccc1Cl)c1ccc([N+](=O)[O-])o1	IEC-6 cytotox 93 (no result: Ba/F3 V617F tox, BaF3 tox, APP 5UTR inh) | IEC-6 tox confirm 30
Cc1nc2c(-c3ccccc3)c(C)nn2c(C)c1CCC(=O)O	none
CC1(C)Cc2nc3sc4c(SCC(=O)NCc5ccccc5)ncnc4c3cc2CO1	Ba/F3 V617F tox 53, IEC-6 cytotox 48, BaF3 tox 36, aSyn UTR inh 64, APP 5UTR inh 67 | IEC-6 tox confirm 51
NC(c1ccccc1)c1cccnc1 (stereo unspecified)	none (no result: Ba/F3 V617F tox, BaF3 tox, APP 5UTR inh)
CCCC(NC(=O)C(C)NC(=O)CO/N=C1\C=C2CCC3C4CCC(C(C)=O)[C@@]4(C)CCC3[C@@]2(C)CC1)C(=O)O (stereo partly specified)	none (no result: Ba/F3 V617F tox, BaF3 tox, APP 5UTR inh)
Cc1sc(NC(=S)NC(=O)CCc2ccccc2)c(C(N)=O)c1C	Ba/F3 V617F tox 75, IEC-6 cytotox 27, BaF3 tox 75, APP 5UTR inh 95 (no result: aSyn UTR inh) | IEC-6 tox confirm 71
Cc1ccc(C(=O)NC2CCN(CC(=O)Nc3cccc([N+](=O)[O-])c3)CC2)cc1	none
COc1ccc2[nH]c3c(N4CCc5ccccc5C4)ncnc3c2c1	Ba/F3 V617F tox 76, IEC-6 cytotox 77, BaF3 tox 78 (no result: APP 5UTR inh) | IEC-6 tox confirm 66
COc1cccc(C2=NCCc3cc4c(cc32)OCO4)c1OC	none
CC1=C([N+](=O)[O-])C(c2ccccc2)C2=C(N1)c1ccccc1C2=O (stereo unspecified)	Ba/F3 V617F tox 77, IEC-6 cytotox 47, BaF3 tox 71, aSyn UTR inh 113, APP 5UTR inh 57 | IEC-6 tox confirm 56
Nc1nonc1-n1nnc(C(=O)N/N=C/c2cc(Br)ccc2O)c1CNc1ccccc1	IEC-6 cytotox 39, aSyn UTR inh 70 (no result: Ba/F3 V617F tox, BaF3 tox, APP 5UTR inh) | IEC-6 tox confirm 41
COc1ccc(/C=N\NC(=O)c2ccccc2F)cc1COc1ccc(F)cc1	IEC-6 cytotox 23 (no result: Ba/F3 V617F tox, BaF3 tox, APP 5UTR inh) | IEC-6 tox confirm inactive
Cn1cc([N+](=O)[O-])c(C(=O)Nc2nc(-c3ccc(Cl)cc3)cs2)n1	IEC-6 cytotox 37, BaF3 tox 28, aSyn UTR inh 63, APP 5UTR inh 96 | IEC-6 tox confirm 56
CCOC(=O)c1nn(-c2ccccc2)cc1O	none (no result: APP 5UTR inh)
CNc1nc2cc([N+](=O)[O-])c([N+](=O)[O-])cc2nc1NC	Ba/F3 V617F tox 75, IEC-6 cytotox 40, BaF3 tox 69 | IEC-6 tox confirm 34
O=C(CNC(=O)c1ccc(Cl)cc1)NC(CO)c1ccccc1 (stereo unspecified)	none (no result: Ba/F3 V617F tox, BaF3 tox, APP 5UTR inh)
CCc1cccc(NC(=S)Nc2cccc3ccccc23)c1	IEC-6 cytotox 29 (no result: Ba/F3 V617F tox, BaF3 tox, APP 5UTR inh) | IEC-6 tox confirm inactive
CC(CCc1ccccc1)NC(=O)CNC(=O)c1cccs1 (stereo unspecified)	none (no result: Ba/F3 V617F tox, BaF3 tox, APP 5UTR inh)
CCCOc1cccc(C(=O)Nc2ccc3c(c2)OCCO3)c1	none (no result: Ba/F3 V617F tox, BaF3 tox, APP 5UTR inh)
CC(C)(C)c1ccc(C2CC2C(=O)N/N=C\c2ccc[nH]2)cc1 (stereo unspecified)	Ba/F3 V617F tox 100, IEC-6 cytotox 58, BaF3 tox 75, APP 5UTR inh 80 | IEC-6 tox confirm 89
CCc1ccc(CN2CCC(n3nccc3NC(=O)c3cccc(F)c3)CC2)cc1	none (no result: Ba/F3 V617F tox, BaF3 tox, APP 5UTR inh)
CCS(=O)(=O)Nc1cccc(C2=NN(C(=O)c3ccco3)C(c3ccco3)C2)c1 (stereo unspecified)	IEC-6 cytotox 47 (no result: Ba/F3 V617F tox, BaF3 tox, APP 5UTR inh) | IEC-6 tox confirm 22
COC(CNC(=O)CNC(=S)N(Cc1ccccc1)Cc1cccnc1)OC	none
[O-][n+]1ccccc1SCc1ccccc1	none (no result: Ba/F3 V617F tox, IEC-6 cytotox, BaF3 tox, KLF5 inhibitor, APP 5UTR inh)
C=CCN1CCN(C(=O)CCc2ccccc2)CC1	none (no result: Ba/F3 V617F tox, BaF3 tox, APP 5UTR inh)
CC(C)n1c(C(F)(F)F)nc2cc(C(=O)N3CCCCC3)ccc21	none (no result: APP 5UTR inh)
Cc1ccc(S(=O)(=O)N(C)C)cc1NC(=S)Nc1cccc2ccccc12	IEC-6 cytotox 62 (no result: Ba/F3 V617F tox, BaF3 tox, APP 5UTR inh) | IEC-6 tox confirm inactive
Cc1cccc(C(=O)N[C@H](C(=O)Nc2nc3ccccc3[nH]2)C(C)C)c1	Ba/F3 V617F tox 77, IEC-6 cytotox 74, BaF3 tox 27, aSyn UTR inh 96, APP 5UTR inh 62 | IEC-6 tox confirm 56
COc1ccc(CSC2=CS(=O)(=O)c3ccccc3N2)cc1	none
Cc1noc(/C=C/N(C)C)c1S(=O)(=O)N1CCCC(C(=O)NCCC2=CCCCC2)C1 (stereo unspecified)	none | IEC-6 tox confirm inactive
Cc1cc2nc3c(nc2cc1C)C(O)=C3O	none (no result: APP 5UTR inh)
NCCNc1ccc(C(=O)N2c3ccccc3Sc3ccccc32)cc1[N+](=O)[O-]	IEC-6 cytotox 35 (no result: Ba/F3 V617F tox, BaF3 tox, APP 5UTR inh) | IEC-6 tox confirm 24
CC(=O)C(Cc1cccc(F)c1)(Cc1cccc(F)c1)C(C)=O	none
COC(=O)c1cccc(NC(=O)/C=C/c2cccc([N+](=O)[O-])c2)c1	none
COc1cc2ccccc2cc1C(=O)N/N=C/c1ccc2c(c1)OCO2	IEC-6 cytotox 37 (no result: Ba/F3 V617F tox, BaF3 tox, APP 5UTR inh) | IEC-6 tox confirm 25
COCC(=O)N1CCC(Oc2ccc(C(=O)N3CCCCCC3)cc2)CC1	none (no result: Ba/F3 V617F tox, BaF3 tox, APP 5UTR inh)
Cn1c(=O)c(C(=O)NCC2CCCO2)c(O)c2ccccc21 (stereo unspecified)	none
NNC(=O)c1[nH]c(-c2ccccc2)cc1-c1ccccc1	IEC-6 cytotox 28 (no result: Ba/F3 V617F tox, BaF3 tox, APP 5UTR inh) | IEC-6 tox confirm inactive
Cc1ccc(-c2csc(NC(=O)c3ccc([N+](=O)[O-])o3)n2)cc1	IEC-6 cytotox 100 (no result: Ba/F3 V617F tox, BaF3 tox, APP 5UTR inh) | IEC-6 tox confirm 42
COc1ccccc1-n1cnc2cc(NCc3ccco3)ccc21	Ba/F3 V617F tox 74, IEC-6 cytotox 80, BaF3 tox 78, aSyn UTR inh inconclusive, APP 5UTR inh 94 | IEC-6 tox confirm 56
Cc1ccc(CNC(=O)CCCn2nc(C)n3ccnc3c2=O)cc1	none (no result: Ba/F3 V617F tox, BaF3 tox, APP 5UTR inh)
Cn1c(N2CCCC2)nc2c1c(=O)[nH]c(=O)n2C	none (no result: Ba/F3 V617F tox, BaF3 tox, APP 5UTR inh)
COCCNC(=O)C(c1ccc(Cl)cc1)N(CCOC)C(=O)CCC(=O)Nc1ccccn1 (stereo unspecified)	none (no result: Ba/F3 V617F tox, BaF3 tox, APP 5UTR inh)
CCOC(=O)C1CCN(C(=O)c2ccc(OCC(=O)Nc3cccc(C(F)(F)F)c3)c(OC)c2)CC1	none (no result: Ba/F3 V617F tox, IEC-6 cytotox, BaF3 tox, KLF5 inhibitor, APP 5UTR inh)
